Measurements reported in PubChem BioAssay AID602449 (Sanford-Burnham Center for Chemical Genomics, 2012).
About 5,000 (1.4%) of roughly 360,000 compounds were called active.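 How the source made its calls: active means inhibition of 50% or more, scaled per plate between neutral and stimulator controls; inactive means the rest.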 The list comes from a sample in which actives are over-represented; it also holds similar structures and randomly drawn compounds.

assay: mitochondrial permeability transition pore inhibitors, primary screen, biochemical, isolated mouse mitochondria, absorbance (AID 602449); conditions: Ca2+ swelling absorbance, 30 min, at 10 µM, stronger effect = higher value;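 further: 0% = DMSO wells given calcium and 100% = 1 mM EGTA wells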

inhibition, inactive:
CCOC(=O)c1sc(=NC(=O)/C=C/c2cccs2)n(C)c1C 1.4%
Cc1ccc(N(CCC(=O)O)S(=O)(=O)c2cccc(C(F)(F)F)c2)cc1 1.1%
COc1ccc(CNc2nccs2)cc1 0.7%
Cc1c(NC(=S)NC(=O)CCc2ccccc2)c(=O)n(-c2ccccc2)n1C 0.3%
O=[N+]([O-])c1cccc(S(=O)(=O)N2CCCCCC2)c1 -1%
CCOc1ccc(N2C(=O)/C(=C/c3ccc(C)o3)N(C)C2=S)cc1 4.3%
COc1ccc(C2=NS(=O)(=O)N(C)C(C(=O)NC(C)c3ccccc3)=C2)cc1 (stereo unspecified) -1.4%
O=C(C1CCC1)N1CCc2cc(S(=O)(=O)NCc3cccnc3)ccc21 -1.1%
CN(Cc1cccs1)C(=O)Cc1c[nH]c2ccccc12 0.8%
CC12CN3CCN(CC(C3)/C1=N\NC(=O)c1ccccc1N)C2 2.6%
CCN(CC)S(=O)(=O)c1ccc(N(C)Cc2cccc(OC)c2OC)nc1 3.9%
O=C(NCCCc1ccccc1)C1CCC(CNc2c(N3CCCCC3)c(=O)c2=O)CC1 (stereo unspecified) 0.1%
Cc1c2cnn(CC(=O)NCCCN3CC(C)CC(C)C3)c(=O)c2c(C)n1Cc1ccc(Cl)cc1 (stereo unspecified) -0.1%
O=C(/C=C/c1ccc(Cl)cc1)Nc1ccc(S(=O)(=O)Nc2ncccn2)cc1 -0.3%
CCCNC(=O)c1cc(C2CCCCN2S(=O)(=O)c2cn(C)cn2)on1 (stereo unspecified) 0.2%
CC(=O)Nc1ccc(C(=O)OCC(=O)Nc2ccc([N+](=O)[O-])cc2C(F)(F)F)cc1 36.6%
O=C(NC(=S)N1CCCCC1c1cccnc1)c1ccccc1 (stereo unspecified) -1.5%
O=C(NCc1ccc2c(c1)OCO2)C12CC3CC(CC(C3)C1)C2 3.7%
Cc1nc(N2CCC(C)CC2)c2c(C)c(C(=O)Nc3cc(F)ccc3C)sc2n1 13.5%
Cc1cccc(C(=O)OC(C)CN2CCN(C)CC2)c1 (stereo unspecified) -1.6%
CN(Cc1nc2ccccc2c(=O)[nH]1)Cc1cc(=O)oc2ccc3ccccc3c12 -0.3%
Cn1c2c(c(=O)n(C)c1=O)C(c1cccc(F)c1)C(C#N)=C(N)O2 (stereo unspecified) 1.8%
Cc1cc(=O)cc(C)n1-c1ccc(Cl)c(Cl)c1 -0.1%
CCN(CC)CCNCC(=O)Nc1ccc(Oc2ccccc2)cc1 1.8%
CCOC(=O)c1cnc(Nc2nc3ccccc3o2)nc1CSC(=S)N1CCCCC1 1.4%
CCOc1ccc(CN2CCN(Cc3ccon3)CC2CCO)cc1 (stereo unspecified) -1.1%
Cc1ccc(C)c(OCCC(=O)OCC(=O)N2CCN(c3ccccc3)CC2)c1 -0.6%
Cc1ccc(C(CNC(=O)Nc2ccccc2)N2CCN(C)CC2)cc1 (stereo unspecified) 2%
O=S(=O)(Nc1ccc(Cl)cn1)c1cnc(Cl)c(Br)c1 12.7%
CCOC(=O)Cc1csc(SCC(=O)NC(C)C23CC4CC(CC(C4)C2)C3)n1 (stereo unspecified) -0.5%
O=C(OCc1nc2ccccc2[nH]1)C1CCCCC1 -0.1%
COC(=O)C1CC2=C(CC(C)(C)CC2=O)N(c2ccccc2)C1=O (stereo unspecified) -0.8%
Cc1ccc(C(=O)Nc2c(-c3ccccc3)[nH][nH]c2=O)cc1 -0.8%
CCCCC(=O)NCc1ccc(F)cc1 0.7%
CN(C)CC/C=C1\c2ccccc2CSc2ccccc21 2.3%
O=C(NCCc1ccccc1)c1ccc2c(c1)N(Cc1ccccc1)CCS2 0.6%
COC(=O)Nc1nc2ccc(Sc3ccccc3)cc2[nH]1 1.2%
CCCC1=Nc2cc(C(=O)NCCN3CCCC3)ccc2Sc2ccccc21 -1.2%
CCOC(=O)/C=C/c1ccc(C(F)(F)F)cc1S(=O)(=O)NC(C)(C)C 2.5%
CCCOc1ccc(Cc2c(O)nc(SC)[nH]c2=O)cc1C 0.9%
CCOC(=O)C1CCCN(S(=O)(=O)c2ccc(-n3cnnn3)c(C)c2)C1 (stereo unspecified) 0.9%
O=C(NCc1ccc(F)cc1)C(c1ccccc1)N(C(=O)c1csnn1)C1CC1 (stereo unspecified) 4.8%
CCN(CC)c1ccc(NC(=O)c2ccc(=O)[nH]c2)cc1S(=O)(=O)Nc1ccc(OC)cc1 -0.4%
COc1ccc(NC(=O)COC(=O)c2ccc(NS(=O)(=O)/C=C/c3ccccc3)cc2)cc1 -9%
CCOC(=O)c1sc(NC(=O)CSc2nc(C)cc(C(F)(F)F)n2)c(C#N)c1C 13.1%
Cc1cccc(NS(=O)(=O)c2ccc([N+](=O)[O-])cc2)n1 0.2%
Cc1ccc(CNC(=O)CCC(=O)N2CC(C)Sc3ccccc32)cc1 (stereo unspecified) -1.8%
O=C1NC(=O)C2C1C(c1ccc([N+](=O)[O-])cc1)=NN2Cc1ccccc1 (stereo unspecified) 0.1%
C[C@H](CO)N1C[C@H](C)[C@@H](CN(C)S(=O)(=O)c2ccc(F)cc2)Oc2ccc(NC(=O)CCC(F)(F)F)cc2C1=O 0.8%
Cc1cc(C)cc(OCC(=O)O/N=C(\N)Cc2ccc([N+](=O)[O-])cc2)c1 3.2%
O=C(NCc1ccccc1Cl)NC(=O)c1csc([N+](=O)[O-])c1 1%
O=C1CSC(=S)N1c1ccc(Cl)c(Cl)c1 2.2%
O=C(O)c1cc(S(=O)(=O)NC2CCCc3ccccc32)ccc1O (stereo unspecified) 0.3%
COc1ccc(S(=O)(=O)N(C)CC(=O)N2CCCC2)cc1 -2.1%
CN1CCN(c2ccc([N+](=O)[O-])c(Sc3nc4ccccc4[nH]3)c2)CC1 -0.9%
CN(Cc1c(F)cccc1Cl)S(=O)(=O)c1cccs1 -1.8%
COc1ccccc1P(=O)(c1ccccc1)c1ccccc1NC(C)=O (stereo unspecified) 0.1%
COc1ccc(NS(=O)(=O)c2ccc(N3CCN(CCO)CC3)c([N+](=O)[O-])c2)cc1 2.1%
CCC(c1nc2ccccc2[nH]1)n1c(=O)c(-c2cccs2)nc2ccccc21 (stereo unspecified) 2.6%
CC1(C(=O)NS(=O)(=O)c2cccs2)CCN1C(=O)Cc1ccc(-c2ccccc2)cc1 (stereo unspecified) 1.6%
CC(C)(C)c1cc(NC(=O)NN2CCOCC2)nn1-c1c(Cl)cc(Cl)cc1Cl -1.3%
COc1ccccc1CSc1ncc(-c2ccc([N+](=O)[O-])cc2)[nH]1 24.2%
Nc1ncnc2c1ncn2[C@@H]1O[C@H](CNCc2cccn2-c2nccs2)[C@@H](O)[C@H]1O -2.5%
Cc1cc(C)n2c(NCc3ccccc3)c(CC(C)C)nc2n1 0.4%
CC(=O)OC(COc1ccc(F)cc1)Cn1cnc2ccccc21 (stereo unspecified) 0.4%
Cc1ccc(NC(=O)OCCNC(=O)c2ccncc2)cc1 -2.2%
Cc1ccc(C2(C(F)(F)F)N=C3Sc4cc(C)cc(C)c4N3C(=O)N2)cc1 (stereo unspecified) 5.4%
CC(C)c1nc2oc3c(N4CCN(C)CC4)ncnc3c2c2c1CCC2 -0.5%
CCOC(=O)c1nnn2c3ccccc3c(=O)n(C)c12 1.2%
CC1(C(=O)NNC(=S)NCC2CCCO2)CC1(Cl)Cl (stereo unspecified) -1.4%
CC1CCCCC12NC(=O)N(CC(=O)OCc1c(F)cccc1Cl)C2=O (stereo unspecified) 1.5%

inhibition, active:
O=C(Cc1ccsc1)N1CCN(S(=O)(=O)c2cc(C(F)(F)F)cc(C(F)(F)F)c2)CC1 53.1%
COc1ccc2c(c1)c(=Cc1ccc(N(C)C)cc1)c1cc(-c3ccccc3)[n+](C)n12 80.7%
Fc1ccccc1CNC(=S)Nc1ccc(Cl)cc1 102%
CC(=O)c1c(C)[nH]c(C(=O)OCC(=O)Nc2sc3c(c2C#N)CCCC3)c1C 98.8%
Cc1cccc(NC(=O)Nc2cccc(Oc3c(F)c(F)c(F)c(F)c3F)c2)c1 93.2%
CCCOc1ccc(Cc2c(Cl)nc(SC)nc2NC)cc1 95.3%
Cc1ccc(NC(=O)Nc2cc(-c3ccccc3)nn2C)cc1Cl 83.1%
CCCCCc1c(Cc2ccccc2)ncn1CCc1ccccc1OC 85.6%
O=C(Nc1ccc2ccccc2c1)Nc1ccc2snnc2c1 99.8%
Cc1cc(C)cc(OCC(=O)Nc2nc3ccc([N+](=O)[O-])cc3s2)c1 50.4%
COc1ccc(NS(=O)(=O)c2ccc(Oc3c(C#N)cccc3C#N)cc2)cc1 91.6%
O=C(Nc1nnc(SCc2ccccc2Cl)s1)c1cccc([N+](=O)[O-])c1 96.3%
Cc1ccc(C)c(S(=O)(=O)N2CCN(c3ncnc4sccc34)CC2)c1 86.5%
Cc1[nH]n(-c2cccc(Cl)c2)c(=O)c1-c1ccc(Cl)cc1 102%
N#CCCN(C(=S)Nc1ccc(Cl)c(Cl)c1)C1CCCCC1 64.3%
O=C(NNc1ccccc1Cl)C(O)(c1cccc(C(F)(F)F)c1)c1cccc(C(F)(F)F)c1 90%
CCN1/C(=C\c2ccc3ccccc3[n+]2CC)Sc2cc(C)ccc21 101%
CCCC[C@@H]1CN=C(N)N1CCc1cc(C(F)(F)F)cc(C(F)(F)F)c1 88.5%
C[C@@H](CN1CCC[C@H]1CN1C(N)=NC[C@@H]1Cc1ccccc1)N1C[C@@H](Cc2ccccc2)N(CCCC2CCCC2)C1=N 73.7%
CCOC(=O)N1CCN(C(=O)C2CCN(c3ncnc4c3sc3cccc(F)c34)CC2)CC1 50%
